{"source": "PubChem BioAssay (NCI)", "note": "Compounds without any hit were thinned out: in the full panel of roughly 79,000, 15% have a hit. The source made the active and inactive calls. No stated cut-off is given here; in the data, active means growth inhibition above about 70%; inactive means the rest."}
{"assay": "NCI Yeast Anticancer Drug Screen. Data for the mlh1 strain (AID 171);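 further: 0% = growth of vehicle-treated control cultures of the same strain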", "details": "S. cerevisiae mlh1 strain growth inhibition; at 100.0 µM; stronger effect = higher value", "procedure,_shortened": "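Measured: yeast growth. Reference: vehicle-treated controls. Organism: strain with a defined alteration affecting DNA damage repair or cell cycle control, treated with compound.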"}
{"smiles": "O=CC=C(c1ccccc1)c1ccccc1", "growth inhibition": "99% (active)"}
{"smiles": "FC(F)(F)c1nc2nc(Cl)c(Cl)nc2n1CCCN1CCOCC1", "growth inhibition": "35% (inactive)"}
{"smiles": "BrCC[P+](c1ccccc1)(c1ccccc1)c1ccccc1", "growth inhibition": "97% (active)"}
{"smiles": "N#CSc1ccc(S(N)(=O)=O)cc1", "growth inhibition": "64% (inactive)"}
{"smiles": "O=[N+]([O-])c1ccc2nc3ccccc3cc2c1", "growth inhibition": "96% (active)"}
{"smiles": "O=C(NC(Nc1ccc(F)c(Cl)c1)(C(F)(F)F)C(F)(F)F)C(C(F)(F)F)C(F)(F)F", "growth inhibition": "98% (active)"}
{"smiles": "O=C(/C=C\\c1ccc(Cl)cc1Cl)c1cccs1", "growth inhibition": "12% (inactive)"}
{"smiles": "O=C(NCCCCNCCCNC(=O)c1cc(-c2ccccc2)nc2ccccc12)c1cc(-c2ccccc2)nc2ccccc12", "growth inhibition": "94% (active)"}
{"smiles": "NC(=NCc1ccccc1)N/N=C\\c1ccnc2ccccc12", "growth inhibition": "52% (inactive)"}
{"smiles": "CCCCN(CCCC)CCSc1ccc(Cl)cc1", "growth inhibition": "91% (active)"}
{"smiles": "COc1cc(C2C3=C(COC3=O)Oc3cc4c(cc32)OCO4)ccc1O", "note": "(centres undefined)", "growth inhibition": "0% (inactive)"}
{"smiles": "C#CCCCc1ccccc1", "growth inhibition": "98% (active)"}
{"smiles": "CCc1ccc(NS(=O)(=O)c2ccccc2)c([N+](=O)[O-])c1", "growth inhibition": "71% (active)"}
{"smiles": "COc1ccc(C2c3cc4c(cc3OC(C)(O)C2C)OCO4)c(OC)c1", "note": "(centres undefined)", "growth inhibition": "96% (active)"}
{"smiles": "COC(=O)c1ccc(CCC2=CC(=O)C(Br)=CC2=O)cc1", "growth inhibition": "56% (inactive)"}
{"smiles": "NNC(=O)CCc1ccc2ccc3ccccc3c2c1", "growth inhibition": "48% (inactive)"}
{"smiles": "Cn1c2ccccc2c(=O)c2cc(NC(=O)CCCCC(=O)Nc3ccc4c(c3)c(=O)c3ccccc3n4C)ccc21", "growth inhibition": "66% (inactive)"}
{"smiles": "CC(CC(C)(C)[N+](C)(C)C)[N+](C)(C)C", "note": "(centres undefined)", "growth inhibition": "0% (inactive)"}
{"smiles": "CC1CCN(CCC(=O)c2ccc(Cl)cc2)CC1", "growth inhibition": "40% (inactive)"}
{"smiles": "CCCCCCCCCCCCCCC(C(=O)[O-])[n+]1ccccc1", "note": "(centres undefined)", "growth inhibition": "99% (active)"}
{"smiles": "CNC1C(OC2C(OC3C(O)C(O)C(N=C(N)N)C(O)C3N=C(N)N)OC(C)C2(O)CO)OC(CO)C(O)C1O", "note": "(centres undefined)", "growth inhibition": "10% (inactive)"}
{"smiles": "O=C(O)c1ccccc1-c1ccccc1C(=O)Nc1ccc2c(c1)Cc1ccccc1-2", "growth inhibition": "97% (active)"}
{"smiles": "O=[N+]([O-])c1cccc2nc3ccccc3c(NCCCN3CCOCC3)c12", "growth inhibition": "99% (active)"}
{"smiles": "C=CC(C)(O)CCC1C(=C)C(O)CC2C(C)(C)CCCC12C", "note": "(centres undefined)", "growth inhibition": "42% (inactive)"}
{"smiles": "CN1c2ccc(Cl)cc2C(=O)NC1c1ccc([N+](=O)[O-])s1", "note": "(centres undefined)", "growth inhibition": "97% (active)"}
{"smiles": "[O-][n+]1c2ccc(O)cc2nc2ccc(Br)cc21", "growth inhibition": "84% (active)"}
{"smiles": "O=C1c2ccccc2-c2nc3ccccc3nc21", "growth inhibition": "61% (inactive)"}
{"smiles": "CCCCN1C(=O)N(c2ccc(OCC)cc2)C2N(CCCC)C1C(C)(C)C2(C)C", "note": "(centres undefined)", "growth inhibition": "79% (active)"}
{"smiles": "CO[C@H]1C[C@](C)(O)Cc2cc3c(c(O)c21)C(=O)c1c(O)cc2c(c1C3=O)O[C@@H]1O[C@@]2(C)[C@H](O)[C@@H](N(C)C)[C@@H]1O", "growth inhibition": "-22% (inactive)"}
{"smiles": "COc1cc2c(cc1[N+](=O)[O-])C(=O)C(Br)(Br)CCC2", "growth inhibition": "97% (active)"}
{"smiles": "O=C1OC(CCl)CN1/N=C/c1ccc([N+](=O)[O-])o1", "note": "(centres undefined)", "growth inhibition": "69% (inactive)"}
{"smiles": "CN(C)CCOc1ccc2c(c1)C/C(=C/c1ncc([N+](=O)[O-])n1C)C2=O", "growth inhibition": "62% (inactive)"}
{"smiles": "CCCCCCCCCCCCCCCCCCN(C)CC(COP(=O)([O-])OCC[N+](C)(C)C)OC", "note": "(centres undefined)", "growth inhibition": "99% (active)"}
{"smiles": "CC(C)c1ccccc1NC(=O)/C(Cl)=C(\\Cl)C(=O)O", "growth inhibition": "66% (inactive)"}
{"smiles": "O=[N+]([O-])C(=C(Sc1ccccc1)Sc1ccccc1)C(Cl)=C(Cl)Cl", "growth inhibition": "74% (active)"}
{"smiles": "C(=C\\c1ccccc1)/COc1ccccc1C(N1CCOCC1)n1nc2ccccc2n1", "note": "(centres undefined)", "growth inhibition": "97% (active)"}
{"smiles": "O=C1C(Nc2ccccc2)=C(Oc2ccccc2)C(=O)c2ccccc21", "growth inhibition": "0% (inactive)"}
{"smiles": "CCN(CC)CCN1C(=O)c2cccc3cc(OC)cc(c23)C1=O", "growth inhibition": "9% (inactive)"}
{"smiles": "CN(C)Cc1cc(N=Nc2ccc(Cl)cc2)cc(CN(C)C)c1O", "growth inhibition": "18% (inactive)"}
